High-throughput results from PubChem BioAssay.
EP2 modulator: EP2 receptor (human) modulation. 260,000 tested, 0.83% active. induction, % at 25 µM. EP2-expressing cells, cAMP HTRF FRET, PGE2 co-stimulation. AID 940;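 active = compounds whose cAMP rise, as percent of the full-agonist control response, exceeds 60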;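 also: rat C6 glioma line stably carrying human EP2 under a CMV promoter; the protocol text gives 20 µM as final concentration; 100% = response of wells given 1 µM PGE2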
Target sequence (P43116 whole entry, looked up): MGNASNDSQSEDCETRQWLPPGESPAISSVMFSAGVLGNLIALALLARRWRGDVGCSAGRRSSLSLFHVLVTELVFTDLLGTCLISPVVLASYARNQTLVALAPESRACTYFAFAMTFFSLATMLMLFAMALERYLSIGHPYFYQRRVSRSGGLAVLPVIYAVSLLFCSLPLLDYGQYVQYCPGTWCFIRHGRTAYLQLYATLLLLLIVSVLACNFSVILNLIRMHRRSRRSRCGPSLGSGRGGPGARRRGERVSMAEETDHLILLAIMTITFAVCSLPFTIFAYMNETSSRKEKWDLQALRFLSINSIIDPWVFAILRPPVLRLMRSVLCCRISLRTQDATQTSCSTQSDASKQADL
CHT PAM: allosteric activators of human choline transporter CHT; Q9GZV3; CHT-expressing cells, membrane potential dye, choline EC20; active compounds read high; LV-AA mutant CHT in HEK293 cells; B-score at 10 µM; 310,000 tested, 0.49% active;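 active = initial fluorescence not abnormally high and integrated response B-score, plate-corrected, over 3 SD above library mean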
CHT inh: inhibits the human high affinity choline transporter; B-score at 10 µM; CHT-expressing cells, membrane potential dye, choline response; active compounds read low; AID 488975; 310,000 tested, 0.86% active; Q9GZV3;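 active = B-score over 3 SD under the library average, and starting fluorescence ratio not unusually high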;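 also: choline stimulus applied at its EC90 after an EC20 pre-addition; B-score computed on integrated fluorescence ratio after choline addition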
PGE2 EP2 inh: inhibitors of human EP2 prostaglandin E2 receptor; 260,000 tested, 0.52% active; P43116; C6 glioma cells expressing human EP2, cAMP TR-FRET; cells stimulated with saturating PGE2; inhibition, % at 25 µM;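 active = percent inhibition above 40 after rounding to a whole number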;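 also: rat C6 glioma host cells with rolipram phosphodiesterase inhibitor present; the protocol text gives 20 µM as final concentration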
CHT block conf: confirmation of human choline transporter CHT inhibitors; shares compounds with CHT inh; CHT-expressing cells, choline membrane potential dye; LV-to-AA substituted CHT, HEK293 cells; CHT activity remaining % of control (active compounds read low), % at 10 µM; 2,400 tested, 70% active; AID 493221;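 active = choline transporter activity left, mean of duplicates at 10 µM, below buffer-only control mean minus 3 SD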;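 also: depolarization triggered by choline at its EC90 following an EC20 pre-addition; 0% = hemicholinium-3 full block and 100% = buffer-only control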
HEK293 MPD ctr: activity in parental HEK293 cells lacking CHT; shares compounds with CHT inh; membrane potential dye, choline response; active = decrease or increase beyond buffer ±3SD; membrane potential ratio readout (active if shifted either direction beyond buffer ±3SD; no single direction) at 10 µM; 2,400 tested, 4% active; AID 493222;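 also: parental cells lack the transporter so any hit is non-specific; ratio is peak minus trough fluorescence over baseline after EC90 choline challenge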
Starred values were filed as active, the others as inactive; i = inactive; · = no result shown. An excerpt weighted towards active compounds, which were near 2% of everything screened.

SMILES | EP2 modulator | CHT PAM | CHT inh | PGE2 EP2 inh | CHT block conf | HEK293 MPD ctr
Cc1nccn1CC1CCc2c(c3ccccc3n2C)C1=O (stereo unspecified) | · | i | -6.7* | 15 | 7.4%* | i
CC(C)(C)NC(=O)CN(Cc1ccc2c(c1)OCO2)C(=O)Cn1nnc(-c2ccc(F)cc2)n1 | -114 | · | · | 8 | · | ·
O=C(COC(=O)c1cc[n+]([O-])cc1)Nc1ccc(Cl)cc1C(F)(F)F | · | i | i | · | · | ·
CCNC(=O)C1CCN(S(C)(=O)=O)CC1 | -15 | · | · | 14 | · | ·
COC(=O)C(Oc1ccc2c(-c3ccc(OC)cc3)cc(=O)oc2c1)c1ccccc1 (stereo unspecified) | 42 | i | -6.2* | 3 | i | i
C=CCc1ccc(O)c(-c2cc(CC=C)ccc2O)c1 | 32 | i | -9.9* | 6 | 36%* | i
CC1(C)c2cc(Cl)ccc2-n2c1cc(O)c(-c1ccccc1)c2=O | -15 | i | -6* | 9 | 44%* | i
COc1cccc(/C=N/NC(=O)C(=O)NCc2cccnc2)c1OC | -4 | i | -5.9* | 11 | i | i
CCC(=O)NCC(c1ccco1)N1CCN(c2ccc(OC)cc2)CC1 (stereo unspecified) | 15 | i | i | 9 | · | ·
O=C(O)c1cccc(CSc2ncn[nH]2)c1 | -28 | i | -6.1* | 9 | i | i
CCOC(=O)c1oc2nc(C(C)C)c3c(c2c1N)CCC3 | 11 | i | -5.2* | 13 | 40%* | i
COc1cc(C(=O)NC2CC(C)(C)CC(C)(C)C2)ccc1OC1CCN(C(C)=O)CC1 | · | i | -6.9* | · | 4.8%* | i
O=C(CC1CCCC1)N1CCC[C@@H](Cn2nc(-c3cccs3)ccc2=O)C1 | -103 | · | · | 6 | · | ·
CCOC(=O)N1CCN(C(=O)c2ccc(N(Cc3ccc(C)cc3)S(C)(=O)=O)cc2)CC1 | 13 | i | i | 4 | · | ·
COCCSc1nc2c(c(=O)[nH]c(=O)n2C)n1CCCc1ccccc1 | · | i | i | · | · | ·
N#C/C(=N/Nc1ccc(OC(F)(F)F)cc1)C(N)=S | -34 | i | -11* | 12 | 30%* | i
CC(=O)N(c1ccccc1)c1nc(/C=C/C(=O)Nc2c(C)cc(C)cc2C)cs1 | 22 | i | -5.3* | 12 | i | i
NNC(=O)c1ccc(CN2CCCCC2)o1 | -10 | i | -5.9* | 3 | i | i
CC(Oc1ccc(Cl)cc1)C(=O)Nc1ccc(S(=O)(=O)Nc2nccs2)cc1 (stereo unspecified) | · | i | i | · | · | ·
CC(=O)NCC(=O)N(Cc1ccco1)C1(C(=O)NC2CCCCC2)CCCCC1 | 18 | i | -5.6* | 6 | i | i
COc1cc2c(cc1OC)C(c1c(Cl)cccc1Cl)NC(=O)C2 (stereo unspecified) | · | i | -5.4* | · | i | i
CC1CCN(C(=O)c2ccc3c(c2NCCO)C(=O)c2ccccc2C3=O)CC1 | -30 | i | -6.3* | 33 | 50%* | 2.3*
Cc1sc(NC(=O)c2ccc(F)cc2)c(CN2CCCCCC2)c1C | 59 | i | i | 9 | · | ·
CCC(=O)Nc1sc2c(c1C(=O)OC)CCC2 | 54 | · | · | 7 | · | ·
O=C(Nc1nccs1)C1CCN(S(=O)(=O)c2ccc(F)cc2)CC1 | · | i | i | · | · | ·
SMILES | EP2 modulator | CHT PAM | CHT inh | PGE2 EP2 inh | CHT block conf | HEK293 MPD ctr
CN(C)S(=O)(=O)c1cc(C(=O)O)c(NC2CCCCC2)cc1Cl | 3 | i | i | 6 | · | ·
COc1ccc(Nc2ncnc3sccc23)cc1 | · | i | i | · | · | ·
CSC1=C(C#N)C(c2ccncc2)C(C(=O)Nc2ccccc2)=C(C)N1 (stereo unspecified) | -3 | i | -5* | 3 | 51%* | i
CC1CCN(c2nc3c(c(=O)[nH]2)CN(Cc2ccccn2)CC3)CC1 | 3 | · | · | 4 | · | ·
O=C(COC(=O)c1cccs1)Nc1cccc2ccccc12 | -10 | · | · | 8 | · | ·
CC1CCCCC1NC(=O)c1ccc2c(c1)[nH]c(=O)n2C1CCCC1 (stereo unspecified) | -6 | i | -9.9* | 18 | 40%* | i
CC1CCCCC1NC(=O)Cn1c2ccccc2n2c(=O)n(CC(=O)NC(C)(C)C)nc12 (stereo unspecified) | 24 | · | · | · | · | ·
CN1CCN(c2oc(-c3ccco3)nc2S(=O)(=O)c2ccccc2)CC1 | -3 | i | i | 15 | · | ·
CCC(NC(=O)CCc1nnc(-c2cc(C)on2)o1)C12CC3CC(CC(C3)C1)C2 (stereo unspecified) | · | i | -7.9* | · | 44%* | i
Cc1ccc(C)c(S(=O)(=O)C(C#N)c2nc3ccccc3nc2N2CC(C)OC(C)C2)c1 (stereo unspecified) | 6 | i | -8.1* | 5 | 41%* | i
CC(=O)c1cccc(NC(=O)c2ccc3c(c2)C(=O)N(Cc2cccnc2)C3=O)c1 | · | i | i | · | · | ·
CCOC(=O)Cn1nnc(-c2ccccc2)n1 | 18 | i | i | 7 | · | ·
Cc1cc(OCC(=O)Nc2nc3ccc(S(C)(=O)=O)cc3s2)cc(C)c1Cl | -116 | · | · | 26 | · | ·
Cc1cc(Cl)ccc1OCCCC(=O)N1CCN(C(=O)c2ccco2)CC1 | -47 | i | -5.3* | 6 | 68%* | i
Cc1[nH]n(-c2ccccc2)c(=O)c1C(c1cccc([N+](=O)[O-])c1O)c1c(C)[nH]n(-c2ccccc2)c1=O | -15 | i | -7.2* | 13 | -6.2%* | i
COc1cc(NC(=O)CSc2nnc3c4c5c(sc4nc(C)n23)CC(C)CC5)cc(OC)c1 (stereo unspecified) | 13 | · | · | 5 | · | ·
O=S(=O)(Nc1nc2ccccc2nc1NCc1ccco1)c1ccc(F)cc1 | -1 | i | -6.2* | 14 | i | i
O=C(NNS(=O)(=O)c1ccc([N+](=O)[O-])cc1)c1ccc2ccccc2c1O | · | i | -5* | · | 42%* | i
CCOC(=O)C1CCN(c2c(NCCC(C)C)c(=O)c2=O)CC1 | 5 | i | -6.4* | 7 | i | i
O=C1OCCC1Sc1nnc(-c2ccccc2Cl)n1Cc1ccccc1 (stereo unspecified) | 10 | i | -6.9* | 15 | i | i
CCOC(=O)c1cc2occc2n1Cc1c(F)cccc1Cl | 44 | i | i | 19 | · | ·
COc1ccc(C2CC(c3cccs3)=NN2C(=O)CN2CCOCC2)cc1 (stereo unspecified) | 15 | · | · | 7 | · | ·
O=C(Nc1ccc(S(=O)(=O)N2CCOCC2)cc1)c1ccc([N+](=O)[O-])cc1Cl | · | i | -7.4* | · | 31%* | i
O=[N+]([O-])c1cc([N+](=O)[O-])c2c(=Nc3ccccc3)n(-c3ccccc3)n(O)c2c1 | -23 | i | -6.2* | 6 | 61%* | i
